The values that follow come from PubChem BioAssay (NCATS).

Values without a mark were called inactive. Inconclusive results are not listed. Calls of active or inactive are those of the source. Unless noted, calls come from the whole dose curve; as a rule, active = well fitted curve in either direction with a large enough effect (not every such curve was filed as active); inconclusive = small, poorly fitted or top-dose-only effect, or another doubt; inactive = flat fitted curve, though single readings scatter.

A short description of assay [1]: AP1 Signaling Pathway (AID 357). Note: % is set by controls: 0 for no effect and ±100 for the full control effect. Conditions: ME-180 AP-1-bla reporter, EGF-induced, beta-lactamase ratio, 5 h; at 17.2 µM (top of the series) unless noted. The essentials: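 Cells are seeded overnight, exposed to compound titrations and an EC50 level of EGF for 5 hours at 37 °C, then loaded with CCF4 dye for 2.5 hours. Beta-lactamase activity under the AP-1 element is read as a blue/green ratio.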

Assay [2] can be described thus: NFAT Signaling Pathway (AID 444).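 Note: carbachol stimulus at about its EC50 of 1 µM final; % is set by controls: 0 for no effect and ±100 for the full control effect.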 Conditions: Jurkat NFAT-bla M1, carbachol, beta-lactamase ratio, 5 h; at 17.2 µM (top of the series) unless noted. The essentials: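 Jurkat cells carrying an NFAT-driven β-lactamase reporter and co-transfected muscarinic M1 receptor were treated with compound plus carbachol (1 uM final, an EC50 level) for 5 h at 37 °C. CCF4 loading followed for 1 h at RT; 460/530 nm ratio gave %activity.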

Assay [3] in a line: Stat Signaling Pathway (AID 446).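 Note: ME-180 cervical cancer cells given 40 pM IL-6 alongside compound; SIE-controlled beta-lactamase reporter measured as 460/530 nm FRET emission ratio; % is set by controls: 0 for no effect and ±100 for the full control effect.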 To be noted: ME-180 SIE beta-lactamase reporter, IL-6 stimulated, 5 h; at 17.2 µM (top of the series) unless noted. A digest of the protocol: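 Screening format detects activators and inhibitors alike: ME-180 SIE-bla cells stimulated at 40 pM IL-6 for 5 hrs with compound, then dual-emission beta-lactamase read at 405 nm excitation.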
The target in assay [4] is Glucocorticoid receptor (Homo sapiens) (UniProt P04150). The experiment in a line: GR-GFP Redistribution (AID 450;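 active = compounds whose dose series gives a full or clear partial fitted curve of increased nuclear translocation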; note: potency is the fitted concentration of half-maximal effect).
Chain of Glucocorticoid receptor (Homo sapiens) (P04150 whole entry, looked up): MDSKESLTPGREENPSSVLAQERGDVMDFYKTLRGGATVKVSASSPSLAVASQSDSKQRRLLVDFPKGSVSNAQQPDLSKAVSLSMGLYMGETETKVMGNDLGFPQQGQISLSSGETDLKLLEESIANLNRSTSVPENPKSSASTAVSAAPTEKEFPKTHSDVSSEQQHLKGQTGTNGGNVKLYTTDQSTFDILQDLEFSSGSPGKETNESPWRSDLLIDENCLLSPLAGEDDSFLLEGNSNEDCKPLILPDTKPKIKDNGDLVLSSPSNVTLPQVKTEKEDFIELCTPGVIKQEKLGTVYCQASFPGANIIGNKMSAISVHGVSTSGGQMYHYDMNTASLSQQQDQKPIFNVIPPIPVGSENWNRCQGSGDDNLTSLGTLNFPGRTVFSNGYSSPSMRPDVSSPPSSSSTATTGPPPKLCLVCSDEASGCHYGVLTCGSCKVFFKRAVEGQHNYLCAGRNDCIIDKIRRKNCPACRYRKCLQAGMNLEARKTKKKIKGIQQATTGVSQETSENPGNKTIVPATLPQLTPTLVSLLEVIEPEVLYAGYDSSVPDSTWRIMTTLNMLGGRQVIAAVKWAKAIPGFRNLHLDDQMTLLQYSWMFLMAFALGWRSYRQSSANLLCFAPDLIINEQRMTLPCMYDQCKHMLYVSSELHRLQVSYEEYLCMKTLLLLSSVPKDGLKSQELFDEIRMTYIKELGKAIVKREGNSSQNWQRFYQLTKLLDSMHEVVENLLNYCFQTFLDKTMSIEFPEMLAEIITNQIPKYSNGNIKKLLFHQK
Assay [5] is described as follows: qHTS Assay for Identification of Small Molecule Agonists for Hypoxia Response Element Signaling Pathway (AID 914; active = well fitted activation curve with a large enough effect in the signal ratio, with a control signal flat, not every such curve was filed as active; the % refers to the signal ratio; note: % of control where 0% means no effect). To be noted: ME-180 (cervical carcinoma) HRE-bla reporter, beta-lactamase ratio, CoCl2, 17 h; activation: hits give high values. A digest of the protocol: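 HRE-bla ME-180 assay for agonist-like enhancement of an EC50 CoCl2 stimulus: 17 h at 37 degrees Celsius, CCF4 for 2.5 h, ratiometric 460/530 nm signal converted to %Activity and fitted to AC50.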

The target in assay [6] is Glucocorticoid receptor (Homo sapiens) (UniProt P04150). The experiment in a line: qHTS assay for small molecule agonists of glucocorticoid receptor signaling (AID 588532; active = well fitted curve in the direction sought with a large enough effect in the signal ratio, with a control signal flat; the % refers to the signal ratio;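 note: 100% = dexamethasone at 0.1 µM and 0% = DMSO only wells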). To be noted: HeLa MMTV-bla, beta-lactamase ratio, agonist, 18 h; hits give high values; percent of dexamethasone control, DMSO zero. A digest of the protocol: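 Titration series, up to 92 uM, applied to GRE-bla HeLa cells for 18 h at 37 C. Detection by CCF4 FRET substrate after 2 h at RT.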
(In qHTS, concentration-response curves come from the screen itself.)

For assay [7] the target is unchanged. The experiment in a line: qHTS assay for small molecule antagonists of glucocorticoid receptor signaling (AID 588533; active = well fitted inhibition curve with a large enough effect in the signal ratio, with a control signal flat, not every such curve was filed as active; the % refers to the signal ratio;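 note: cells stimulated with 2 nM dexamethasone as agonist; % is set by controls: 0 for no effect and ±100 for the full control effect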). A digest of the protocol: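 Antagonist-mode qHTS: compound titrations added to GRE-bla HeLa cells, then dexamethasone 2 nM final; 18 h, 37 C. CCF4 FRET fluorescence normalized to dexamethasone and DMSO; IC50 from Hill fit.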
Assay [8] concerns the target Peroxisome proliferator-activated receptor gamma (Homo sapiens) (UniProt P37231). The experiment in a line: qHTS assay for small molecule antagonists of peroxisome proliferator-activated receptor gamma signaling (AID 588537; active = well fitted inhibition curve with a large enough effect in the signal ratio, with a control signal flat, not every such curve was filed as active; the % refers to the signal ratio;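 note: reporter cells co-stimulated with 50 nM rosiglitazone agonist during compound treatment; % of control where 0% means no effect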). The essentials: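 We seeded GeneBLAzer HEK293 reporter cells at 3000 per well, allowed 6-6.5 h attachment at 37 C, then co-treated with test compound titrations and 50 nM rosiglitazone overnight (16 h). Inhibition was quantified from 460/530 nm emission ratios.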

Assay [9] in a line: qHTS assay for small molecule agonists of the antioxidant response element (ARE) signaling pathway (AID 651741; active = well fitted activation curve with a large enough effect in the signal ratio; the % refers to the signal ratio; note: potency is the fitted concentration of half-maximal effect). The essentials: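 Compounds in DMSO are pinned onto HepG2 ARE-bla cells (2,000/well) that were preincubated 5 h; plates stay 16 h at 37 C, then beta-lactamase activity is detected with LiveBLAzer B/G substrate by fluorescence.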
Assay [10] has as its target Peroxisome proliferator-activated receptor alpha (Homo sapiens) (UniProt Q07869). Put plainly: qHTS assay for small molecule agonists of the peroxisome proliferator-activated receptor alpha (PPARalpha) signaling pathway (AID 651778; active = well fitted curve in the direction sought with a large enough effect; an effect the other way counts as inactive or inconclusive; note: % of control where 0% means no effect). Conditions: PathHunter PPARalpha complementation, chemiluminescence, 6 h; max response: hits give high values. A digest of the protocol: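 Cells plated at 2,000/well and held overnight at 37 C, 5% CO2, then compound added by pin tool for 6 hr; after PathHunter detection reagent and 60 min at room temperature, chemiluminescence from enzyme complementation was read.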

Assay [11] can be described thus: qHTS assay for small molecule agonists of the antioxidant response element (ARE) signaling pathway measured by Nrf2-dependant transcriptional activity - cell viability counter screen (AID 720653; active = well fitted curve in the direction sought with a large enough effect in the repeat runs; an effect the other way counts as inactive or inconclusive; note: % is set by controls: 0 for no effect and ±100 for the full control effect). Conditions: ARE-bla HepG2 viability, CellTiter-Glo ATP luminescence, 16 h; max response: hits give low values. A digest of the protocol:
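ARE-bla HepG2 cells (2,000/well) rested 5 hrs at 37C/5% CO2, then exposed to compounds in DMSO for 16 hrs. Viability was read in the same wells as intracellular ATP by luminescence, 30 min at room temperature after reagent addition.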

Assay [12] in a line: qHTS assay for cell viability of HEK293 cells (AID 743288; active = well fitted curve in the direction sought with a large enough effect; an effect the other way counts as inactive or inconclusive; note: % is set by controls: 0 for no effect and ±100 for the full control effect; nearly all actives have a fitted effect of over 50% in size). Conditions: ATP luminescence (CellTiter-Glo), 18 h; max response: hits give low values. A digest of the protocol:
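Luminescent ATP quantitation served as the viability read-out. Cells (parental HEK293, 2,000/well) received compounds after at least 5 h at 37 C and were exposed for 18 h before a 30 min room-temperature reagent step.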

A short description of assay [13]: qHTS assay for cell viability of the p53RE-bla HCT-116 cell line (AID 743292; active = well fitted curve in the direction sought with a large enough effect; an effect the other way counts as inactive or inconclusive; note: % is set by controls: 0 for no effect and ±100 for the full control effect; nearly all actives have a fitted effect of over 55% in size). A digest of the protocol: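 Compound-exposed HCT-116 (p53RE-bla) cells, 4,000 per well, were kept 16 h at 37 C following a 5 h preincubation. Cell number was estimated from total ATP by CellTiter-Glo luminescence read after 30 min at room temperature.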
Assay [14] has as its target Nuclear receptor subfamily 1 group I member 2 (Rattus norvegicus) (UniProt Q9R1A7). The experiment in a line: qHTS assay for small molecule activators of the rat pregnane X receptor (rPXR) signaling pathway (AID 651751; call rule not given here; note: 0% is about no effect). Conditions: rPXR reporter cells, luciferase (One-Glo), 24 h.
The target of assay [15] is Mitogen-activated protein kinase 10 (Mus musculus) (UniProt Q61831). The experiment in a line: JNK3 AlphaScreen Assay (AID 530). The essentials:
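Inhibitors reduce antibody binding to phosphorylated biotin-cJun, lowering AlphaScreen luminescence. Lysates from HepG2 cells pre-activated by IL-1beta plus TNF-alpha supplied JNK3; compounds were titrated.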
(Bead proximity is the source of the signal in Alpha formats.)

The target in assay [16] is 3',5'-cyclic-AMP phosphodiesterase 4B (Homo sapiens) (UniProt Q07343). Put plainly: qHTS Assay for Inhibitors of PDE-IV (AID 607; active = well fitted activation curve with a large enough effect in the main read-out, with a control signal flat, not every such curve was filed as active; note: % of control where 0% means no effect). The essentials:
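The readout is membrane depolarisation from a cAMP-sensing CNG channel, detected with a potential dye at ex 535/em 590. Cells were HEK293-derived (endogenous PDE-IV) at 1000 cells/well, titrated up to 22.9 uM final.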

The target in assay [17] is Guanine nucleotide-binding protein G(i) subunit alpha-1 (Homo sapiens) (UniProt P63096). Put plainly: qHTS Assay for Inhibitors of RGS12 GoLoco Motif Activity (Green Fluorophore) (AID 879; active = well fitted curve in the direction sought with a large enough effect; an effect the other way counts as inactive or inconclusive;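 note: 0% = labeled peptide with Gαi1 and full inhibition = labeled peptide alone without protein; negative values mean loss of peptide binding seen as reduced polarization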). The essentials: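 Fluorescence polarization assay: 50 nM Gαi1 with 10 nM FITC-labeled RGS12 GoLoco peptide in 10 mM Tris pH 7.5, 150 mM NaCl, 0.1 mM GDP, 0.05% NP40, 10 min at room temperature with compound.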
Chain of Guanine nucleotide-binding protein G(i) subunit alpha-1 (Homo sapiens) (P63096 whole entry, looked up): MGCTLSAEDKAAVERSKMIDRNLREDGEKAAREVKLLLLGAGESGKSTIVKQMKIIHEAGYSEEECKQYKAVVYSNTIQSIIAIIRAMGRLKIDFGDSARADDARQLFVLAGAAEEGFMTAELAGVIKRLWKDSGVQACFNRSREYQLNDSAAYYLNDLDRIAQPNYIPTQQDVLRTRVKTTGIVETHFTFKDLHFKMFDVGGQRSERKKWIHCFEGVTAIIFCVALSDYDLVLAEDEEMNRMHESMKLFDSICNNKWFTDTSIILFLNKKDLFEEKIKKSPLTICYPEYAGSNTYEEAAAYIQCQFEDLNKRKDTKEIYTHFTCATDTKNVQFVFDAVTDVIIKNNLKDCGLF

Assay [18] in a line: qHTS Assay for Identification of Small Molecule Agonists for Thrombopoietin (TPO) Signaling Pathway (AID 917; active = well fitted curve in the direction sought with a large enough effect; an effect the other way counts as inactive or inconclusive; note: % is set by controls: 0 for no effect and ±100 for the full control effect). The essentials:
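IL-3-dependent murine pro-B Ba/F3 cells, stably transfected with human TPO receptor and GpIIb-promoter luciferase, are incubated 24 hrs at 37 C with test compound and 26 pM TPO; luciferase signal is read after 10 min at room temperature.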

For assay [19], the target named is Pyruvate kinase (Leishmania mexicana) (UniProt Q27686). Put plainly: qHTS Validation Assay for Inhibitors of Leishmania Mexicana Pyruvate Kinase (AID 945; active = well fitted curve in the direction sought with a large enough effect; an effect the other way counts as inactive or inconclusive;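 note: 0% = DMSO only neutral control wells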). The essentials: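 Eight-point qHTS titrations; enzyme 0.2 nM LmPYK (E451W mutant); substrates 0.5 mM PEP, 0.1 mM ADP; 7 mM MgCl2; 1 h room temperature; PKLight luminescence normalized to neutral control.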
Chain of Pyruvate kinase (Leishmania mexicana) (Q27686 2-499 E452W): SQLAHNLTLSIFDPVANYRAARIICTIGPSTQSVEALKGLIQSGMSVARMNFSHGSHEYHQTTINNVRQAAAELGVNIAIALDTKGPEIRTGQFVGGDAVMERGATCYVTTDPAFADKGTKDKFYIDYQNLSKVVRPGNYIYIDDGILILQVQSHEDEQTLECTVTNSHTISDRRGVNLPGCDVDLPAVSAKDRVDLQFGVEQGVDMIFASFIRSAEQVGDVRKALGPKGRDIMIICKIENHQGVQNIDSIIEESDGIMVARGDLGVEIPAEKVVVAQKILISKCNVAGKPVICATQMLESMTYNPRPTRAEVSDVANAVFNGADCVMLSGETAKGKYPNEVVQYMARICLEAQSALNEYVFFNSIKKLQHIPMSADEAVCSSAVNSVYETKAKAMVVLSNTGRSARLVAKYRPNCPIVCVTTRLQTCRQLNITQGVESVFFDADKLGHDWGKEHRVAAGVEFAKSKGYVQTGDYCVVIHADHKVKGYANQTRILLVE

Assay [20] concerns the target Pyruvate kinase PKM (Homo sapiens) (UniProt P14618). The experiment in a line: qHTS Assay for Activators of Human Muscle Pyruvate Kinase (AID 954; active = well fitted curve in the direction sought with a large enough effect, not every such curve was filed as active;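 note: 0% = uninhibited enzyme and -100% = no enzyme or full thiadiazolimine inhibition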). The essentials: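 Reaction: 0.1 nM purified PKM2 with 0.5 mM phosphoenolpyruvate and 0.1 mM ADP, room temperature, 1 h. Readout: luciferase-based ATP luminescence after stop reagent. Activators judged against a 0.3 nM enzyme column.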

The target of assay [21] is Alpha-galactosidase A (Homo sapiens) (UniProt P06280). The experiment in a line: Counterscreen for Glucocerebrosidase Inhibitors: qHTS Assay for Human alpha-Galactosidase at pH 4.5 (AID 992; active = well fitted curve in the direction sought with a large enough effect; an effect the other way counts as inactive or inconclusive; note: 0% is about no effect). A digest of the protocol: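 Concentration-response curves (0.7 nM to 77 uM final) were modeled with the Hill equation to give AC50. Reactions: 2 nM enzyme, 80 uM fluorogenic alpha-galactoside, pH 4.5 citric acid buffer, 20 min, room temperature.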
Chain of Alpha-galactosidase A (Homo sapiens) (P06280 whole entry, looked up): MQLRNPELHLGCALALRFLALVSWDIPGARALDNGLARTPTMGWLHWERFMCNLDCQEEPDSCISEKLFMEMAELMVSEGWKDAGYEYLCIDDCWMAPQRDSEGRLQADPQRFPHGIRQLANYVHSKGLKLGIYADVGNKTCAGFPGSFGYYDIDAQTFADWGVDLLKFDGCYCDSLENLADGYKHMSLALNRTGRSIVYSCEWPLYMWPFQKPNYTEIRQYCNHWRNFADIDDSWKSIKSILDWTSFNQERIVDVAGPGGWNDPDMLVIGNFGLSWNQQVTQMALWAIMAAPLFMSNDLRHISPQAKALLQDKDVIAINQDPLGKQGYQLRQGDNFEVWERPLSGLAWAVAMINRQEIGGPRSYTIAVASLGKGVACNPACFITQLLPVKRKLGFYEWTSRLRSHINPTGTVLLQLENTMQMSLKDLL

Assay [22] addresses alpha-glucosidase (Oryza sativa, rice) (UniProt Q653V4). The experiment in a line: Counterscreen for Glucocerebrosidase Inhibitors: qHTS Assay for Rice alpha-Glucosidase at pH 5.0 (AID 997; active = well fitted curve in the direction sought with a large enough effect; an effect the other way counts as inactive or inconclusive;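 note: 0% = full activity with enzyme and -100% = basal without enzyme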). A digest of the protocol:
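Rice alpha-glucosidase (4 nM final) with 400 uM 4-methylumbelliferyl-alpha-D-glucopyranoside in citrate buffer pH 5.0, 20 min at room temperature, stopped at pH 10; fluorescence 365/440 nm, compounds 0.7 nM–77 uM, AC50 from Hill fits.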
(A counterscreen serves to expose hits that act by an unwanted route or on another target.)

Chain of Peroxisome proliferator-activated receptor gamma (Homo sapiens) (P37231 whole entry, looked up): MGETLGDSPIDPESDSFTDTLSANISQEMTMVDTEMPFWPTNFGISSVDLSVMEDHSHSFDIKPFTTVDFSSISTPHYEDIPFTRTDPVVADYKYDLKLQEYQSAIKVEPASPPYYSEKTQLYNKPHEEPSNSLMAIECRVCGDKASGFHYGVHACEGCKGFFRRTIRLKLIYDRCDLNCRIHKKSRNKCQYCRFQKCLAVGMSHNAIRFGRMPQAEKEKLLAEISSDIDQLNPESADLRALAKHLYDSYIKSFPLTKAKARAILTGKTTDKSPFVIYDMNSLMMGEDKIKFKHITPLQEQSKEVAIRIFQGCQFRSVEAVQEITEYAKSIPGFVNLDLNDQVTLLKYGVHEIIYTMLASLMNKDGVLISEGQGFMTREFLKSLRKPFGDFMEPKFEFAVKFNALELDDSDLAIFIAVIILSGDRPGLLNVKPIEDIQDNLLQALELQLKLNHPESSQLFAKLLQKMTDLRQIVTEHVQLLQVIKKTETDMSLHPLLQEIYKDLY
Chain of 3',5'-cyclic-AMP phosphodiesterase 4B (Homo sapiens) (Q07343 whole entry, looked up): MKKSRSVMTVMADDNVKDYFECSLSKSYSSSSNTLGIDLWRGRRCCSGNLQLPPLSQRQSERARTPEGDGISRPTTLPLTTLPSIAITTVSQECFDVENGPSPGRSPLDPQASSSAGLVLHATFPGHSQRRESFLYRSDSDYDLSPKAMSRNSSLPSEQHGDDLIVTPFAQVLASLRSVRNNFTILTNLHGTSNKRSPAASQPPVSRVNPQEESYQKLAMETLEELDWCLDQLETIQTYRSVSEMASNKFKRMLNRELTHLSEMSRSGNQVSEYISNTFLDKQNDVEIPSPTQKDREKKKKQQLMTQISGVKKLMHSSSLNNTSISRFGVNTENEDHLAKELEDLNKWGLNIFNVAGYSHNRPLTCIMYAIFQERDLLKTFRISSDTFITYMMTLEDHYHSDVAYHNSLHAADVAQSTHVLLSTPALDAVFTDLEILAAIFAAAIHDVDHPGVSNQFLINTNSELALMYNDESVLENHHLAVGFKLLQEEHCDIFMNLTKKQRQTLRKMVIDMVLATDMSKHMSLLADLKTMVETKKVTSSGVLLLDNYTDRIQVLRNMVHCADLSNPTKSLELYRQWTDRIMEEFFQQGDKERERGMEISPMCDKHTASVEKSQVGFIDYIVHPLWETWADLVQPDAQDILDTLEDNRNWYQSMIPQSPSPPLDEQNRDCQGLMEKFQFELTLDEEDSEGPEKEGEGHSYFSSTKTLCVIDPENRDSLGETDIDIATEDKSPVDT
Chain of Nuclear receptor subfamily 1 group I member 2 (Rattus norvegicus) (Q9R1A7 whole entry, looked up): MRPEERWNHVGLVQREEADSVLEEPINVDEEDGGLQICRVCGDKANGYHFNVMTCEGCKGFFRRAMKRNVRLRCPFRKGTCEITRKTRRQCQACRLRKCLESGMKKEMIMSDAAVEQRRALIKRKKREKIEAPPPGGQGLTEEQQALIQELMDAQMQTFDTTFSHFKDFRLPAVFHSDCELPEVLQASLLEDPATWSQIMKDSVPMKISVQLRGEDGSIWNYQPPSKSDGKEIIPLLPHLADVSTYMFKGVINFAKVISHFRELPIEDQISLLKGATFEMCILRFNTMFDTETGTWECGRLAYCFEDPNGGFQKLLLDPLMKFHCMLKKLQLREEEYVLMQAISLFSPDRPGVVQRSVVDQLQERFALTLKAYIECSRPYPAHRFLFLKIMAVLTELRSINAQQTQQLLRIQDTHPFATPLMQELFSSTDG
Chain of Peroxisome proliferator-activated receptor alpha (Homo sapiens) (Q07869 whole entry, looked up): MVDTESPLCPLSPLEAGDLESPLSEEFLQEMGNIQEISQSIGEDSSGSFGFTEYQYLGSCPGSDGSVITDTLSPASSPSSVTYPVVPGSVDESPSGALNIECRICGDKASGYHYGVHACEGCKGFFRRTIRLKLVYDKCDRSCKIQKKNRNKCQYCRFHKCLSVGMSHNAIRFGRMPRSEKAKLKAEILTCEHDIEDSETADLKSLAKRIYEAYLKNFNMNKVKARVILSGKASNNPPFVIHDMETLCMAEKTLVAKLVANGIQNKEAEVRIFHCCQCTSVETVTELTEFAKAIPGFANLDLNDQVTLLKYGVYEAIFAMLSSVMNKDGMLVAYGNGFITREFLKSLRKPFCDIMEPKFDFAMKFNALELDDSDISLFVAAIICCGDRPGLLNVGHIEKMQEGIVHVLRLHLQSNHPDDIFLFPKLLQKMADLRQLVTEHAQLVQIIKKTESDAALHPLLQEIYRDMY
Chain of Pyruvate kinase PKM (Homo sapiens) (P14618 whole entry, looked up): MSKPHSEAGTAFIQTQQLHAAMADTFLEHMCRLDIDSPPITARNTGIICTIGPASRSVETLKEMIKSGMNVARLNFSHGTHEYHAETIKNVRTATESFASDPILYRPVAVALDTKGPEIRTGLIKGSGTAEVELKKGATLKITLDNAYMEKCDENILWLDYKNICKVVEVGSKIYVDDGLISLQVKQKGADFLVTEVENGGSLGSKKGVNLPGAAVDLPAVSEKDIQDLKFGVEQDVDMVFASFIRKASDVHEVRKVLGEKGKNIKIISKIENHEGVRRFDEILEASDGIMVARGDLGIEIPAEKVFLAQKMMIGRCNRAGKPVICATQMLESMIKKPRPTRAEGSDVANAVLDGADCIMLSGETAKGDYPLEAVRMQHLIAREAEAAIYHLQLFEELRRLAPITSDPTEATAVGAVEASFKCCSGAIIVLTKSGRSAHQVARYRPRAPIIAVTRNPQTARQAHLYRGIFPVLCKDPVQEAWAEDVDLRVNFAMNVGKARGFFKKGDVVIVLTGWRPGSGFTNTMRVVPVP

Regarding `N#Cc1c(NC(=O)CCC(=O)O)sc2c1CCCC2`, the results for the activity change, negative = inhibition in assay [1] and in assay [2] were -1.32% and -1.33%, respectively. In addition, the activity, negative = inhibition in assay [3] was -10%. The Potency in [4] is greater than 20.6 µM. The activation in assay [5] was -23.4%.
On to `COCCNc1nc2c(c(=O)n(Cc3ccc(OC)cc3)c(=O)n2C)n1C`, for which the activity change, negative = inhibition in assay [1] was -10.1%; in assay [2], -7.8%. Besides, the activity, negative = inhibition in [3] is -12.3%. In addition, the Potency in assay [4] is greater than 20.6 µM. Further, the activation in assay [5] is -9.75%.
In the same order, the values of `O=C1C2ON(c3ccccc3)C(c3cccnc3)C2C(=O)N1Cc1ccccc1` (stereo not given) are -15.2%, -1.42%, -8.95%, greater than 20.6 µM and 1.83%.
For the molecule `O=c1oc2cc(O)ccc2c2oc3cc(O)ccc3c12`, the activity change, negative = inhibition is 5.61% in assay [1] and 3.33% in assay [2]. Besides, the activity, negative = inhibition in [3] is -5.07%. Moreover, the Potency is greater than 20.6 µM in assay [4] and 54.5 µM (active) in assay [9]. Further, the activation in assay [6] was -5.79%. Besides, the Potency result in assay [7], in [8] and in assay [13] was “inactive” each time. The max response in assay [10] was -1.88%; in assay [11], -3.33%; in assay [12], -9.05%; in [14], 3.73%.
`COC(=O)C1=C(N)Oc2cc(C)[nH]c(=O)c2C1c1ccncc1` (stereo not given): the activity change, negative = inhibition in assay [1] is -8.66%; in assay [2], 2.47%. Moreover, in assay [3], the activity, negative = inhibition is -7.56%. Moreover, the Potency in assay [4] is greater than 20.6 µM. In assay [5], the activation is 2.44%.
In the same order, the values of `COc1cc(C2C3C(=O)N(c4ccc(F)cc4)C(=O)C3ON2c2ccccc2)ccc1O` (stereo not given) are -17.6%, 0.386%, -1.27%, greater than 20.6 µM and -4.56%.
With `CCOC(=O)c1c(N)sc2c1CCC1C(=O)N(C3CCCCC3)C(=O)C21` (stereo not given), the activity change, negative = inhibition in [1] is -12.9%; in assay [2], -2.94%. In addition, in assay [3], the activity, negative = inhibition is -6.61%. Also, the Potency in assay [4] was greater than 20.6 µM. For the same molecule, in assay [5], the activation is -6.89%.
In the case of `CC(=O)[C@@]1(O)CC[C@@H]2[C@@H]3CCC4=CC(=O)CC[C@@]4(C)[C@H]3CC[C@]21C`, the activity change, negative = inhibition is 4.89% [at 38 µM] in [1] and -13.4% [at 38 µM] in assay [2]. Further, in assay [3], the activity, negative = inhibition is -11.8% [at 38 µM]. Further, the Potency in [4] is 0.162 µM (active). Moreover, the Potency result in [15], in assay [16], in assay [18] and in [19] was “inactive” each time. For the same molecule, the result in assay [17], in assay [20], in assay [21] and in [22] was inactive.
As to `COc1ccc(CNC(=O)c2c(C)cc(=O)oc2C)cc1OC`, the results for the activity change, negative = inhibition in [1] and in assay [2] were 13.7% and 13.8%, respectively. The activity, negative = inhibition in assay [3] is 9.9%. In addition, the Potency in assay [4] was greater than 20.6 µM. The activation in [5] is 12.6%.
